FMDV inh: High Throughput Screening for Foot and Mouth Disease Virus Antivirals. Potency, µM (highest dose often 57.9 µM), inactives show at the highest dose activity change, negative = inhibition, usual class: inhibitors. 1.2% of 410,000 active. FMDV antiviral cell-based qHTS; calls by dose curve; tested in HEK293T cells; also: read-out not given here; potency is read from the fitted curve at half-maximal effect; nearly all actives have a fitted effect of over 45% in size
HCMV inh: qHTS Assay for inhibitors of the human cytomegalovirus (HCMV). activity change, negative = inhibition, % at 57.5 µM. HFF cells, HCMV-luciferase reporter, 72 h; stronger effect = lower value. 4.5% of 410,000 active. AID 1259415, 2018; in the data active = activity change below about -60%; inconclusive = no clear call, values can overlap the other calls; inactive = above about -39%
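Two compound doses tested in HFFs infected with HCMV-luciferase, MOI 1 PFU/cell, 72 h at 37C. Lysate luminescence read with OneGlo; data normalized against buffer-only and 10uM Salinomycin inhibitor controls.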
LASV entry inh: qHTS for Inhibitors of binding or entry into cells for Lassa Virus; Lassa virus pseudotype entry inhibition, cell reporter; Potency, µM (series often up to 37.9 µM), for the others: at the highest dose activity change, negative = inhibition, most hits filed as inhibitors; 1.2% of 300,000 active; AID 540256, 2011; calls by dose curve; tested in HEK293 cells; also: potency is read from the fitted curve at half-maximal effect; nearly all actives have a fitted effect of over 50% in size
MARV entry inh: qHTS for inhibitors of binding or entry into cells for Marburg Virus. Marburg virus pseudotyped entry inhibition, cell reporter. Potency, µM (top dose mostly 37.8 µM), for inactives: at the top dose activity change, negative = inhibition, actives largely listed as inhibitors. 1.8% of 300,000 active. AID 540276, 2011; calls by dose curve; tested in HEK293 cells; also: potency is read from the fitted curve at half-maximal effect
* marks the source's active call; other numbers are inactive results; ? = inconclusive; . = no result given; [ ] = remark or other dose. Rows were chosen to be rich in hits. Some 6.2% of all compounds tested hit in one or more screens of this group. % is scaled to controls: 0 for no effect and ±100 for the full control effect.

SMILES	FMDV inh	HCMV inh	LASV entry inh	MARV entry inh
CCOc1ccc(C2c3[nH]c4ccccc4c3CCN2C(=O)CSc2ccccc2)cc1 (configuration not stated)	-9%	-5	6.3µM*	.
Cc1noc(C)c1-c1ccc(C(=O)Nc2ccc(C(C)C)cc2)c2occc12	?	-8	.	.
Cn1c(=O)c(-c2ccc(F)cc2)nc2cncnc21	-8%	.	.	.
COc1ccc(OC)c(C2NC(=O)N(C)C(C)=C2C(=O)OCc2ccccc2)c1 (configuration not stated)	?	10	.	.
CCN(CC)C(=O)c1nn(-c2ccccc2)c2c1C1CCC2(C)C1(C)C (configuration not stated)	-24%	-95*	?	?
O=C1CSc2ccc(C(=O)Nc3cccc(S(=O)(=O)Nc4ccc(Br)cc4)c3)cc2N1	-29%	-91*	.	.
CCc1ccc(NC(=O)CCS(=O)(=O)c2ccc3c(c2)n(C)c(=O)c(=O)n3C)cc1	-11%	-29	23%[46.1 µM]	1%[46.1 µM]
COc1cccc(-c2nnc3n2N=C(C(C)(C)C)CS3)c1	-17%	-98*	-13%	-12%
CCOC(=O)c1ccccc1NC(=O)CSc1cn(CC(=O)N2CCCCCC2)c2ccccc12	-21%	-31	-16%[46.1 µM]	.
Cc1ccc(Oc2c(C(F)(F)F)oc3c(CN4CCC(C)CC4)c(O)ccc3c2=O)cc1	-4%	-10	10%[46.1 µM]	25%[46.1 µM]
O=C(CN1C(=O)S/C(=C\c2ccccc2)C1=O)NNC(=O)c1ccccc1O	8%	-24	?	7%
CCOc1ccc(NC(=O)c2ccc3[nH]c(C)cc(=O)c3c2)cc1	6%	-2	-10%[46.1 µM]	-20%[46.1 µM]
CCS(=O)(=O)c1ccc(OC)c(Nc2ncc(-c3cccc(F)c3)o2)c1	.	.	-34%	.
COc1ccc(CCNC(=O)COc2ccc(S(=O)(=O)NC3CCCCC3)cc2Cl)cc1OC	-24%	-62*	-5%	?
O=C(CCCCn1c(=O)c2ccccc2n(Cc2ccccc2F)c1=O)NCc1ccc2c(c1)OCO2	-24%	22	-23%[46.1 µM]	22%[46.1 µM]
N#C/C(=C/c1ccc(Sc2nc3ccccc3[nH]2)o1)c1cccc(Br)c1	?	-85*	-26%	?
Cc1cc(C)n(-c2ccc(C(=O)Nc3ccc(C)c(S(=O)(=O)N4CCOCC4)c3)cc2)n1	14µM*	-83*	?	10µM*
Cc1sc(N)nc1-c1ccc2c(c1)OCCO2	50%	31	.	.
CC(C)c1ccc(C(=O)Nc2cc(-c3ccccc3F)nn2-c2ccccc2)cc1	-14%	20	13%[46.1 µM]	.
Cc1cccc(CSc2nc3c(sc4ccccc43)c(=O)n2CCC(=O)NC(C)C)c1	-24%	-61*	22%[46.1 µM]	13%[46.1 µM]
O=C(NCCN1CCNC1=O)c1ccc2sc([C@@H]3O[C@H](CO)[C@H](O)[C@H](O)[C@H]3O)nc2c1	-18%	-12	.	.
CC(=O)Nc1ccc(Nc2nc(C(F)(F)F)nc3c2nnn3Cc2ccccc2Cl)cc1	?	-72*	-5%[46.1 µM]	-28%[46.1 µM]
CCn1cc(C(=O)NCCN(C)C)c(=O)c2cc(F)c(N3CCN(C)CC3)cc21	1%	32	-17%	11µM*
CC1CCCC(C)N1/N=C/c1c[nH]c2ccc(Br)cc12 (configuration not stated)	-9%	-78*	-9%	?
COc1ccccc1OCC(=O)Nc1cc(NC(=O)COc2ccccc2OC)cc(C(=O)O)c1	50%	57	2%	6%
SMILES	FMDV inh	HCMV inh	LASV entry inh	MARV entry inh
COCC1CCCN(Cc2ccc3c(c2)CN(C(=O)c2ccc(-n4cccn4)cc2)CCO3)C1 (configuration not stated)	-5%	.	.	.
CN(C(=O)CSc1nnc(-c2ccc(F)cc2)c2ccccc12)C1CCS(=O)(=O)C1 (configuration not stated)	?	?	0%	5µM*
CCNC(=O)NC1c2ccccc2CSc2ccccc21 (configuration not stated)	-23%	-12	-22%[46.1 µM]	?
O=C(Cc1ccc(Cl)cc1)N/N=C/c1ccncc1	11%	-14	9%[46.1 µM]	-22%[46.1 µM]
O=C1CCCC2=C1C(c1ccccc1)NC(=S)N2 (configuration not stated)	-7%	-103*	-5%	-19%[46.1 µM]
COc1cc(C(=O)NCCC(=O)NC2CCCc3ccccc32)cc(OC)c1OC (configuration not stated)	-5%	17	1%[46.1 µM]	?
CCCNC(=O)c1ccc(-c2nc3ccccc3s2)s1	-69%	-30	?	3.5µM*
CNC(=O)C1CC(=O)N(CCc2ccc(OC)c(OC)c2)C(=Nc2ccc(F)cc2)S1 (configuration not stated)	-19%	-32	7%[46.1 µM]	11%[46.1 µM]
CC(C)(C)n1nnnc1C(c1ccc(C(F)(F)F)cc1)N(Cc1ccccc1)Cc1ccco1 (configuration not stated)	?	-82*	?	?
